Growth inhibition data for ten compounds are collected here from PubChem BioAssay (NCI).

This is part of a sample that, as a whole, favours compounds with a hit. Of some 79,000 tested, about 15% had one in any assay. Values without a mark were called inactive. The source made the active and inactive calls. No stated cut-off is given here; in the data, active means growth inhibition above about 70%; inactive means the rest.

Test [1] can be described thus: NCI Yeast Anticancer Drug Screen. Data for the rad50 strain (AID 155).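 Further: 0% = growth of vehicle-only cultures of the same strain.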 The note with it: S. cerevisiae rad50 strain growth inhibition, active compounds read high. The method in brief: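 A DNA repair-deficient yeast mutant serves as the test organism; compound-induced growth inhibition is calculated against vehicle-treated cells.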
A short description of test [2]: NCI Yeast Anticancer Drug Screen. Data for the mec2-1 strain (AID 157). The note with it: S. cerevisiae mec2-1 strain, active compounds read high. Put shortly:
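Mutant yeast (mec2-1) grown with compound; growth inhibition relative to vehicle control reported.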

A short description of test [3]: NCI Yeast Anticancer Drug Screen. Data for the sgs1 mgt1 strain (AID 161).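 Further: 0% = growth of cultures given vehicle only.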 The following applies: S. cerevisiae sgs1 mgt1 strain, active compounds read high. The method in brief:
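Growth of a repair-deficient yeast mutant was monitored after compound treatment and expressed as inhibition relative to vehicle-treated cultures.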

Test [4] is described as follows: NCI Yeast Anticancer Drug Screen. Data for the cln2 rad14 strain (AID 165).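 Further: 0% = growth equal to vehicle treated cultures.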 The note with it: S. cerevisiae cln2 rad14 strain, active compounds read high. The method in brief: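 Readout is yeast growth inhibition versus vehicle-treated controls, using a strain with cln2 and rad14 alterations exposed to compound.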
A short description of test [5]: NCI Yeast Anticancer Drug Screen. Data for the bub3 strain (AID 167). The following applies: S. cerevisiae bub3 mutant strain, active compounds read high. The method in brief: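 Inhibition values come from growth of compound-treated mutant yeast normalised to vehicle-treated controls.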
The nature of test [6]: NCI Yeast Anticancer Drug Screen. Data for the mlh1 rad18 strain (AID 175). The following applies: S. cerevisiae mlh1 rad18 strain growth inhibition, active compounds read high. Put shortly:
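Genetically defined yeast (DNA repair-deficient) exposed to compounds; growth inhibition determined relative to vehicle.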

[7] abbreviates: at 5.0 µM (retest, dose inferred, filed as 0.5).
Setting [8] is: at 50.0 µM (retest, dose inferred, filed as 5.0).

Consider `CCN(CC)CCOc1ccc(NC(=S)Nc2ccc(OCC(C)C)cc2)cc1`, for which the growth inhibition in test [1] (setting [7]) was 2%; in test [1] (setting [8]), 54%; in test [1] (at 50.0 µM) it was 66.1%; in test [2] (setting [7]) it was 29%; in test [2] (setting [8]), 65%; in test [2] (at 50.0 µM) it was 34.1%. For the same compound, the growth inhibition in test [3] (setting [7]) was 42%; in test [3] (setting [8]) it was 76% (active); in test [3] (at 50.0 µM) it was 81.8% (active); in test [4] (setting [7]), 10%; in test [4] (setting [8]) it was 53%; in test [4] (at 50.0 µM) it was 83.9% (active). The growth inhibition in test [5] (setting [7]) is 4%; in test [5] (setting [8]), 47%; in test [5] (at 50.0 µM), 76% (active); in test [6] (setting [7]), 46%; in test [6] (setting [8]) it was 74% (active); in test [6] (at 50.0 µM) it was 80.9% (active).

With `C/C(=N\NC(=S)Nc1ccc(N(C)C)cc1)c1ccccn1`, the growth inhibition is -1% in test [1] (setting [7]); 23% in test [1] (setting [8]); 72.2% (active) in test [1] (at 50.0 µM); -4% in test [2] (setting [7]); 68% in test [2] (setting [8]); 97.5% (active) in test [2] (at 50.0 µM). Besides, the growth inhibition in test [3] (setting [7]) was -2%; in test [3] (setting [8]) it was 74% (active); in test [3] (at 50.0 µM), 79.7% (active); in test [4] (setting [7]), 1%; in test [4] (setting [8]), 72% (active); in test [4] (at 50.0 µM) it was 31.8%. Besides, the growth inhibition is -1% in test [5] (setting [7]); 35% in test [5] (setting [8]); 46.3% in test [5] (at 50.0 µM); -7% in test [6] (setting [7]); 78% (active) in test [6] (setting [8]); 82.3% (active) in test [6] (at 50.0 µM).

As for `c1ccc(-c2c[nH]c(-c3ccccc3)c2-c2ccccc2)cc1`, the growth inhibition in test [1] (setting [7]) is 1%; in test [1] (setting [8]), 90% (active); in test [1] (at 50.0 µM), 95.2% (active); in test [2] (setting [7]) it was -13%; in test [2] (setting [8]) it was 93% (active); in test [2] (at 50.0 µM) it was 95.1% (active). Moreover, the growth inhibition in test [3] (setting [7]) was -15%; in test [3] (setting [8]) it was 94% (active); in test [3] (at 50.0 µM), 93.3% (active); in test [4] (setting [7]) it was -4%; in test [4] (setting [8]), 80% (active); in test [4] (at 50.0 µM) it was 95% (active). Also, the growth inhibition in test [5] (setting [7]) was 7%; in test [5] (setting [8]) it was 92% (active); in test [5] (at 50.0 µM), 83.4% (active); in test [6] (setting [7]) it was 18%; in test [6] (setting [8]), 94% (active); in test [6] (at 50.0 µM), 96.8% (active).

For `N#Cc1ccc(C2Oc3ccc(Cl)cc3C=C2[N+](=O)[O-])cc1` (stereo not given), the growth inhibition in test [1] (setting [7]) is 98% (active); in test [1] (setting [8]), 99% (active); in test [1] (at 50.0 µM), 84.7% (active); in test [2] (setting [7]), 100% (active); in test [2] (setting [8]), 99% (active); in test [2] (at 50.0 µM), 75.7% (active). Besides, the growth inhibition is 100% (active) in test [3] (setting [7]); 99% (active) in test [3] (setting [8]); 91.2% (active) in test [3] (at 50.0 µM); 98% (active) in test [4] (setting [7]); 98% (active) in test [4] (setting [8]); 88.7% (active) in test [4] (at 50.0 µM). For the same compound, the growth inhibition is 98% (active) in test [5] (setting [7]); 98% (active) in test [5] (setting [8]); 75.6% (active) in test [5] (at 50.0 µM); 99% (active) in test [6] (setting [7]); 99% (active) in test [6] (setting [8]); 83.3% (active) in test [6] (at 50.0 µM).

For `C#CCn1cnc2c(N)ncnc21`, the growth inhibition in test [1] (setting [7]) is -1%; in test [1] (setting [8]), -11%; in test [1] (at 50.0 µM), 6.75%; in test [2] (setting [7]) it was 3%; in test [2] (setting [8]) it was -8%; in test [2] (at 50.0 µM) it was 15.8%. Also, the growth inhibition in test [3] (setting [7]) was 5%; in test [3] (setting [8]), -13%; in test [3] (at 50.0 µM) it was 28.4%; in test [4] (setting [7]), 3%; in test [4] (setting [8]), -6%; in test [4] (at 50.0 µM), 84.2% (active). The growth inhibition was -4% in test [5] (setting [7]); -16% in test [5] (setting [8]); -6.65% in test [5] (at 50.0 µM); 2% in test [6] (setting [7]); -14% in test [6] (setting [8]); 7.3% in test [6] (at 50.0 µM).

On to `COc1cc(O)c2c(c1)C(=O)c1cc3c(c(O)c1C2=O)C(OC1OC(C)C(O)C(O)C1OC)C(OC)C(C)(O)C3=O` (stereo not given), for which the growth inhibition in test [1] (setting [7]) is 95% (active); in test [1] (setting [8]), 99% (active); in test [1] (at 50.0 µM) it was 92.5% (active); in test [2] (setting [7]), 35%; in test [2] (setting [8]) it was 99% (active); in test [2] (at 50.0 µM), 93.4% (active). Moreover, the growth inhibition in test [3] (setting [7]) was 35%; in test [3] (setting [8]) it was 99% (active); in test [3] (at 50.0 µM), 93.7% (active); in test [4] (setting [7]), 12%; in test [4] (setting [8]) it was 99% (active); in test [4] (at 50.0 µM), 89.9% (active). The growth inhibition in test [5] (setting [7]) was 15%; in test [5] (setting [8]), 99% (active); in test [5] (at 50.0 µM) it was 93.3% (active); in test [6] (setting [7]), 58%; in test [6] (setting [8]), 99% (active); in test [6] (at 50.0 µM), 92.8% (active).

In the case of `CC(=O)OCCC1=CCC2CC1C2(C)C` (stereo not given), the growth inhibition is -2% in test [1] (setting [7]); 2% in test [1] (setting [8]); -22.6% in test [1] (at 50.0 µM); -40% in test [2] (setting [7]); 4% in test [2] (setting [8]); 7.2% in test [2] (at 50.0 µM). For the same compound, the growth inhibition is -3% in test [3] (setting [7]); 4% in test [3] (setting [8]); -12.8% in test [3] (at 50.0 µM); -6% in test [4] (setting [7]); -7% in test [4] (setting [8]); 23.4% in test [4] (at 50.0 µM). For the same compound, the growth inhibition in test [5] (setting [7]) was -10%; in test [5] (setting [8]) it was -5%; in test [5] (at 50.0 µM) it was -16.2%; in test [6] (setting [7]) it was -3%; in test [6] (setting [8]) it was 3%; in test [6] (at 50.0 µM), -10.7%.

On to `CN1CCN(CCCN)CC1`, for which the growth inhibition was -8% in test [1] (setting [7]); 8% in test [1] (setting [8]); 3.7% in test [1] (at 50.0 µM); -3% in test [2] (setting [7]); -25% in test [2] (setting [8]); 25.1% in test [2] (at 50.0 µM). In addition, the growth inhibition in test [3] (setting [7]) was -4%; in test [3] (setting [8]) it was -3%; in test [3] (at 50.0 µM), -29.9%; in test [4] (setting [7]), 4%; in test [4] (setting [8]), -4%; in test [4] (at 50.0 µM), 29.9%. The growth inhibition in test [5] (setting [7]) is 17%; in test [5] (setting [8]) it was -14%; in test [5] (at 50.0 µM), -18%; in test [6] (setting [7]) it was -2%; in test [6] (setting [8]), 5%; in test [6] (at 50.0 µM), 11.1%.

Turning to `COC(=O)CSc1nc2[nH]c(SC)c(C(N)=O)c2c(=O)n1-c1ccccc1`, the growth inhibition in test [1] (setting [7]) was -2%; in test [1] (setting [8]), -4%; in test [1] (at 50.0 µM), 2.35%; in test [2] (setting [7]) it was -2%; in test [2] (setting [8]), -22%; in test [2] (at 50.0 µM), 29.4%. The growth inhibition was 3% in test [3] (setting [7]); -7% in test [3] (setting [8]); 7.25% in test [3] (at 50.0 µM); -5% in test [4] (setting [7]); 3% in test [4] (setting [8]); 46.2% in test [4] (at 50.0 µM). Besides, the growth inhibition in test [5] (setting [7]) was 18%; in test [5] (setting [8]), 21%; in test [5] (at 50.0 µM), 7.8%; in test [6] (setting [7]), -14%; in test [6] (setting [8]), -19%; in test [6] (at 50.0 µM), 9.8%.

Regarding `CC(C)N(CC(=O)c1ccc2cc(Cl)c3ccccc3c2c1)C(C)C`, the growth inhibition is 20% in test [1] (setting [7]); 97% (active) in test [1] (setting [8]); 99% (active) in test [1] (at 50.0 µM); 34% in test [2] (setting [7]); 98% (active) in test [2] (setting [8]); 98.6% (active) in test [2] (at 50.0 µM). The growth inhibition in test [3] (setting [7]) was 79% (active); in test [3] (setting [8]), 98% (active); in test [3] (at 50.0 µM) it was 98.8% (active); in test [4] (setting [7]), 8%; in test [4] (setting [8]), 98% (active); in test [4] (at 50.0 µM) it was 98.2% (active). The growth inhibition in test [5] (setting [7]) was 32%; in test [5] (setting [8]) it was 97% (active); in test [5] (at 50.0 µM), 98.5% (active); in test [6] (setting [7]) it was 39%; in test [6] (setting [8]), 98% (active); in test [6] (at 50.0 µM), 98.5% (active).
